Results as given in ChEMBL document CHEMBL1961873, “Compounds: GSK PKIS; Assays: Nanosyn kinase panel” (2012).

Legend:
[1] = molecular target: Tyrosine-protein kinase SYK (Homo sapiens) (UniProt P43405); settings: at 1 µM
[2] = molecular target: T1, Tyrosine-protein kinase Tec (Homo sapiens) (UniProt P42680); settings: at 0.1 µM
T1 sequence (whole entry): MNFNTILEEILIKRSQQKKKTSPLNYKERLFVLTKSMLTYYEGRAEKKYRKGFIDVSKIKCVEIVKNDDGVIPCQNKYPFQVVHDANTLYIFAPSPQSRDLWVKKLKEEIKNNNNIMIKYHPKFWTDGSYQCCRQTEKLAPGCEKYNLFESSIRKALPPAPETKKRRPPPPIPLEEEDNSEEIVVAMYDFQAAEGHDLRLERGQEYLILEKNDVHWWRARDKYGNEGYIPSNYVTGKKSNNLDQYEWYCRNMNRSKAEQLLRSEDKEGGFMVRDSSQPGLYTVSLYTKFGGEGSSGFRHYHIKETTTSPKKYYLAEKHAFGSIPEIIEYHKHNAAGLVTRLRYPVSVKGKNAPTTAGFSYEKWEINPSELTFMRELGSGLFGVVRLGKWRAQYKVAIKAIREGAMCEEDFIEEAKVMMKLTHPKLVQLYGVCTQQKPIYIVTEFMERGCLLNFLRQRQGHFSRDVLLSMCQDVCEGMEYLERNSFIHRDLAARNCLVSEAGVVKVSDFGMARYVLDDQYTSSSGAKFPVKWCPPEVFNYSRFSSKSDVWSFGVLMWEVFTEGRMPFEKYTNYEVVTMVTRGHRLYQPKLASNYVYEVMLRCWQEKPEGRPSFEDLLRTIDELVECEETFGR

[3] = molecular target: T1, Tyrosine-protein kinase Tec (Homo sapiens); settings: at 1 µM
[4] = molecular target: Angiopoietin-1 receptor (Homo sapiens) (UniProt Q02763); settings: at 0.1 µM
[5] = molecular target: Angiopoietin-1 receptor (Homo sapiens) (UniProt Q02763); settings: at 1 µM
[6] = molecular target: T2, Non-receptor tyrosine-protein kinase TNK1 (Homo sapiens) (UniProt Q13470); settings: at 0.1 µM
T2 sequence (whole entry): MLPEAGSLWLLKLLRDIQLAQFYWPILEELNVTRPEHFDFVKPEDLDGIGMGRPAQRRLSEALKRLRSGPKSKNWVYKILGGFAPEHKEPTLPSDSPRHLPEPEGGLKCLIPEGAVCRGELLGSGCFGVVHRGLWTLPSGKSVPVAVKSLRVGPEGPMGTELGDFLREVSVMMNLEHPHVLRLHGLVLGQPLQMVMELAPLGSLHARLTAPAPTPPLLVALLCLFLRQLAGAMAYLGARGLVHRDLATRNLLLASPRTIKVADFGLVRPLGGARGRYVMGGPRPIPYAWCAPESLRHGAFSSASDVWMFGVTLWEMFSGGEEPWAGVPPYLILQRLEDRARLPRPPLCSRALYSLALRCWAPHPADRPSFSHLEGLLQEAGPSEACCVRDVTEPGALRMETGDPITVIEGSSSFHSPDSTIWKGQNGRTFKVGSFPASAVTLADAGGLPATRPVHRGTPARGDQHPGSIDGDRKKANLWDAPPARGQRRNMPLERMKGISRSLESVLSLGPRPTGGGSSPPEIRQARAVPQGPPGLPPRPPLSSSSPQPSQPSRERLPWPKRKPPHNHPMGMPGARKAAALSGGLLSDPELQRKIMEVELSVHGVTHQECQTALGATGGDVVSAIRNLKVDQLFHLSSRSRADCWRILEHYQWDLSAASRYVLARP

[7] = molecular target: T2, Non-receptor tyrosine-protein kinase TNK1 (Homo sapiens); settings: at 1 µM
[8] = molecular target: Activated CDC42 kinase 1 (Homo sapiens) (UniProt Q07912); settings: at 0.1 µM
[9] = molecular target: Activated CDC42 kinase 1 (Homo sapiens) (UniProt Q07912); settings: at 1 µM
[10] = molecular target: High affinity nerve growth factor receptor (Homo sapiens) (UniProt P04629); settings: at 0.1 µM
[11] = molecular target: High affinity nerve growth factor receptor (Homo sapiens) (UniProt P04629); settings: at 1 µM
[12] = molecular target: BDNF/NT-3 growth factors receptor (Homo sapiens) (UniProt Q16620); settings: at 0.1 µM
[13] = molecular target: BDNF/NT-3 growth factors receptor (Homo sapiens) (UniProt Q16620); settings: at 1 µM
[14] = molecular target: NT-3 growth factor receptor (Homo sapiens) (UniProt Q16288); settings: at 0.1 µM
[15] = molecular target: NT-3 growth factor receptor (Homo sapiens) (UniProt Q16288); settings: at 1 µM
[16] = molecular target: T3, Tyrosine-protein kinase TXK (Homo sapiens) (UniProt P42681); settings: at 0.1 µM
T3 sequence (whole entry): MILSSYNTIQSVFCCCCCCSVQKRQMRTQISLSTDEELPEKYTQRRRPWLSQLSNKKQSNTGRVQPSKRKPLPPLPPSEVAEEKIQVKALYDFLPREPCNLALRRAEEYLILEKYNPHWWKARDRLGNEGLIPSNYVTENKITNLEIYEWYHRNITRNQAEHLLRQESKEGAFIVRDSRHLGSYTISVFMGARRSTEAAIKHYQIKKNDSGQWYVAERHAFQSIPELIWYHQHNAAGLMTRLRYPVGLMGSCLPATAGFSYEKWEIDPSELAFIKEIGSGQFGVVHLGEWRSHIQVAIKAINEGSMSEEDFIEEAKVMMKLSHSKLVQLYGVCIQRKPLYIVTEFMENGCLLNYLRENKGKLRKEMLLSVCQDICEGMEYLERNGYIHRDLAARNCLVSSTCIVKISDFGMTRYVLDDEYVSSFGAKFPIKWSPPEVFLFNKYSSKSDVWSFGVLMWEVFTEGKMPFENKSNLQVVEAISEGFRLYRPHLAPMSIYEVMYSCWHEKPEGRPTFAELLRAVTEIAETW

[17] = molecular target: T3, Tyrosine-protein kinase TXK (Homo sapiens); settings: at 1 µM
[18] = molecular target: Non-receptor tyrosine-protein kinase TYK2 (Homo sapiens) (UniProt P29597); settings: at 0.1 µM;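 note: each value is a mean of the inhibition readings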
[19] = molecular target: T4, Dual specificity protein kinase TTK (Homo sapiens) (UniProt P33981); settings: at 1 µM;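 note: reported figures are mean TTK inhibition at 1 µM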
T4 sequence (whole entry): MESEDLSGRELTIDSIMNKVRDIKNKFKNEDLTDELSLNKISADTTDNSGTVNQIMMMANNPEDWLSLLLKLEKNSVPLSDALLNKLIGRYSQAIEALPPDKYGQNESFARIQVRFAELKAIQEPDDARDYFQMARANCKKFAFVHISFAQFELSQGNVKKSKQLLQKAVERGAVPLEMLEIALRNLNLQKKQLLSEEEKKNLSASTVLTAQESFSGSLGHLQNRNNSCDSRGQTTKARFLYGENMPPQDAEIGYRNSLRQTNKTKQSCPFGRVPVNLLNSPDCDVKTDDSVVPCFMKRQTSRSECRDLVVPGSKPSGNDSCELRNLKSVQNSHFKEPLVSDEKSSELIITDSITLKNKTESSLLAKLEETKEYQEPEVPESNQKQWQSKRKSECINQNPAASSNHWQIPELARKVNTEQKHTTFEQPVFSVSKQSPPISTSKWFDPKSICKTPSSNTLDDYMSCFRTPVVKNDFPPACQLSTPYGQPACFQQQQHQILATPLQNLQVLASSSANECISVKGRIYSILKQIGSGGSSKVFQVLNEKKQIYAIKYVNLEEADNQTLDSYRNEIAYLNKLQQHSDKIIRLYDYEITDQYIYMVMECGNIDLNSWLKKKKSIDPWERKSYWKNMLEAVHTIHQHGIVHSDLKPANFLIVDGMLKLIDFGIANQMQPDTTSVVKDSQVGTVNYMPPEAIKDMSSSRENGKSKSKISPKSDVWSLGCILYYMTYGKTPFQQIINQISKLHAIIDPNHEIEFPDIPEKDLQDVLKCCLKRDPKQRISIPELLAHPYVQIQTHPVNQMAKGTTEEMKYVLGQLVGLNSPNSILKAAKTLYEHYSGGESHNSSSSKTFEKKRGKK

[20] = molecular target: T5, Aurora kinase A (Homo sapiens) (UniProt O14965); settings: at 0.1 µM;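 note: each reported value is a mean percent inhibition of Aurora-A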
T5 sequence (whole entry): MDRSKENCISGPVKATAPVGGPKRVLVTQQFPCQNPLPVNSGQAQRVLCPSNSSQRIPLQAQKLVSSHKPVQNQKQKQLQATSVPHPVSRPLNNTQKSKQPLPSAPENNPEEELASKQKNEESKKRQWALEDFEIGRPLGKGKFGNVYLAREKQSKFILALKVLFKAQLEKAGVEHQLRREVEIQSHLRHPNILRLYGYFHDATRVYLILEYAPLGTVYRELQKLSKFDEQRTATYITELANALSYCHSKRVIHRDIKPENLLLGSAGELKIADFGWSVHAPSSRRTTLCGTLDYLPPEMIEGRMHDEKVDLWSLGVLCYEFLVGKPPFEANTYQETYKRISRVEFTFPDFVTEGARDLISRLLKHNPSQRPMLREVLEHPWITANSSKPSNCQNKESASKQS

Sequence of High affinity nerve growth factor receptor (Homo sapiens) (P04629 33-796 limits assumed): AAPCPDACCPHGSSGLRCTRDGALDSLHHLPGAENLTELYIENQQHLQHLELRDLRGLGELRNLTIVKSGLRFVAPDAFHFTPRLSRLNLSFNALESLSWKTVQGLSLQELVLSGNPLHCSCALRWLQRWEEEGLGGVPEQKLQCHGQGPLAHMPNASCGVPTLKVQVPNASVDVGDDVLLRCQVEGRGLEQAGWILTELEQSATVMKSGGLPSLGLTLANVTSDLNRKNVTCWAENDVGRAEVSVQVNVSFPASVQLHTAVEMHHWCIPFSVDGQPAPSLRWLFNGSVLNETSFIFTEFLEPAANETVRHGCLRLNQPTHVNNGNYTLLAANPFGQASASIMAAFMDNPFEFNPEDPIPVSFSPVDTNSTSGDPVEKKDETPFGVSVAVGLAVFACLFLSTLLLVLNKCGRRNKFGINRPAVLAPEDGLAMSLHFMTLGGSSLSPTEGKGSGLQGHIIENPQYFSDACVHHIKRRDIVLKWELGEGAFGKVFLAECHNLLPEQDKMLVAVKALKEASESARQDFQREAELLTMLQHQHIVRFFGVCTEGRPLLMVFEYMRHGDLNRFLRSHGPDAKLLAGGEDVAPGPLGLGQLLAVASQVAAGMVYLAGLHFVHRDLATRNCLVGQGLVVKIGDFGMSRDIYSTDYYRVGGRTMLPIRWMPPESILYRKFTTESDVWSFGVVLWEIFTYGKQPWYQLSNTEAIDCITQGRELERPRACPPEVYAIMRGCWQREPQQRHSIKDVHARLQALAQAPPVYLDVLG
Sequence of Activated CDC42 kinase 1 (Homo sapiens) (Q07912 whole entry, looked up): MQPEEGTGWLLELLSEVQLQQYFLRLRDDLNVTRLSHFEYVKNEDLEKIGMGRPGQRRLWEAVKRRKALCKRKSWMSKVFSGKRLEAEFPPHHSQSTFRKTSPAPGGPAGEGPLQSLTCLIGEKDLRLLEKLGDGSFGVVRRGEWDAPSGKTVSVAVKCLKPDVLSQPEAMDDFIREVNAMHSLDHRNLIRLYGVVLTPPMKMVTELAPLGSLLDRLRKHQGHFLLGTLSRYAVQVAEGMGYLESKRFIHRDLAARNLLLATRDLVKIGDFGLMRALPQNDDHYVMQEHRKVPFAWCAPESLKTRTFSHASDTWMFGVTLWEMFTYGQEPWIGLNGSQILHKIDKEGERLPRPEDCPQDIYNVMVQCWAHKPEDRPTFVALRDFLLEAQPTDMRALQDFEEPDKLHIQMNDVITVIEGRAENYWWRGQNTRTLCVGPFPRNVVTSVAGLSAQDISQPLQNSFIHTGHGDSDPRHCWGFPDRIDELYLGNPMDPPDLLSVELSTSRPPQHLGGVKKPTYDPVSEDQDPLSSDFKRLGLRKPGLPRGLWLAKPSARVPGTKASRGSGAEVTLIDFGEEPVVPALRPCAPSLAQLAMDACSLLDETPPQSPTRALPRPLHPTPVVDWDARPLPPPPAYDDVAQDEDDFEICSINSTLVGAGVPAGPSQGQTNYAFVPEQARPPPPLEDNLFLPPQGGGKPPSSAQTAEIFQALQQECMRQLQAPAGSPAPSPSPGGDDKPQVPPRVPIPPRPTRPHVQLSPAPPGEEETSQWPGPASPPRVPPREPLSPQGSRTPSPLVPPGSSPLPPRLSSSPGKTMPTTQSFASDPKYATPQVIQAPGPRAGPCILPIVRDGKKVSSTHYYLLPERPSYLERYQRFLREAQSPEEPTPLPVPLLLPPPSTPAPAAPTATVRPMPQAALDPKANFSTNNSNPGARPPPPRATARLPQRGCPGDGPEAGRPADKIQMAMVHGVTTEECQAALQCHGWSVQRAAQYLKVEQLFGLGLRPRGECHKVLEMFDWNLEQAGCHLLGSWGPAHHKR
Sequence of Non-receptor tyrosine-protein kinase TYK2 (Homo sapiens) (P29597 whole entry): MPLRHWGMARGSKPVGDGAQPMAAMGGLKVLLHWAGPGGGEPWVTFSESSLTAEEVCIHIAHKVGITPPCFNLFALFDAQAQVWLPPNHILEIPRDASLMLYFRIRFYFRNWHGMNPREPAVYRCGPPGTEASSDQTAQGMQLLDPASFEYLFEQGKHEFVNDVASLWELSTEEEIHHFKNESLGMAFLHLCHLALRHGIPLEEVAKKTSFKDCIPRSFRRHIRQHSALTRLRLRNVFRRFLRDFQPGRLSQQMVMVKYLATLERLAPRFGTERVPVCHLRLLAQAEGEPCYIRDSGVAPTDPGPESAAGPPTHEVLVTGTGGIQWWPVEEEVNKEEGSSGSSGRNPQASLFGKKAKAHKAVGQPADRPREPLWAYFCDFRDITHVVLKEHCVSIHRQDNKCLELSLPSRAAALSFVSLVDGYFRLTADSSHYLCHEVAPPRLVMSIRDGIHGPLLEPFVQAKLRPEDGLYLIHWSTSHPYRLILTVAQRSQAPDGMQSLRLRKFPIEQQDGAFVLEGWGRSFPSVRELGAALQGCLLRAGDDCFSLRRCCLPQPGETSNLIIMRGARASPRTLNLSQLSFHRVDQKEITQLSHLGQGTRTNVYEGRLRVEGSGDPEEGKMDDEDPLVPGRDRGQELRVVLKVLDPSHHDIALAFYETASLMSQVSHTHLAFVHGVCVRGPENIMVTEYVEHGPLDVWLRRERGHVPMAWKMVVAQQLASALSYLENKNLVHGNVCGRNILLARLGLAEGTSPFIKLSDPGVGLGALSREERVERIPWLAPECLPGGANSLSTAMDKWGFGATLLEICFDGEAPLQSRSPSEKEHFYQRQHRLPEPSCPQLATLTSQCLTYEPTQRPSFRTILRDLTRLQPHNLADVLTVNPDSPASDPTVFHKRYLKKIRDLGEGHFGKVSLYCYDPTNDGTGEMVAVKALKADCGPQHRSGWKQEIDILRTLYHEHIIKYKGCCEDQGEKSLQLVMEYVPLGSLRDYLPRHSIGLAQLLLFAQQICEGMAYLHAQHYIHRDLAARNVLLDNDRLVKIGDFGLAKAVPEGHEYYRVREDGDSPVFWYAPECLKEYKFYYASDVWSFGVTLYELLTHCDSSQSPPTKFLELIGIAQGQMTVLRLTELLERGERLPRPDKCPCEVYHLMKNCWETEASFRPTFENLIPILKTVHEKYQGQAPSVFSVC
Sequence of NT-3 growth factor receptor (Homo sapiens) (Q16288 32-839 limits assumed): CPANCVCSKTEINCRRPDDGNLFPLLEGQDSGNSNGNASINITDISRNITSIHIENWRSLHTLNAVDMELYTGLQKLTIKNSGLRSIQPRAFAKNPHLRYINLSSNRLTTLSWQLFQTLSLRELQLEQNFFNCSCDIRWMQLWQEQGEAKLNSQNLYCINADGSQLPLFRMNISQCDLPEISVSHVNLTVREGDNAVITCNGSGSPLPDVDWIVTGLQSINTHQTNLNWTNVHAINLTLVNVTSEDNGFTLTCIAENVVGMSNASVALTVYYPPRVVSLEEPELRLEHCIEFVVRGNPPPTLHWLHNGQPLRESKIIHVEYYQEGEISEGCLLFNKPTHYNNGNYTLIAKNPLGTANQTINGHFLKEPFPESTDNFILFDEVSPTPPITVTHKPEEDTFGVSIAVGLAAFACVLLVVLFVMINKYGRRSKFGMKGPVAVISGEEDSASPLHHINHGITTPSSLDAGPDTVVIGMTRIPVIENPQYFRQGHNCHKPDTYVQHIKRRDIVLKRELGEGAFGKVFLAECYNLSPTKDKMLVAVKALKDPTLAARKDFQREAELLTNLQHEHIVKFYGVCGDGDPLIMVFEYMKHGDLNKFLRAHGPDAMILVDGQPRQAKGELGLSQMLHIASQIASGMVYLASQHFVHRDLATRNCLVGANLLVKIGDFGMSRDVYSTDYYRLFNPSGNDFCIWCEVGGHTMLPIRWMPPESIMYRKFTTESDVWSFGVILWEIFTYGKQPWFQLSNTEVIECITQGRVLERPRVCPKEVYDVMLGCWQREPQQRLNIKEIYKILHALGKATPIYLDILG
Sequence of Angiopoietin-1 receptor (Homo sapiens) (Q02763 whole entry): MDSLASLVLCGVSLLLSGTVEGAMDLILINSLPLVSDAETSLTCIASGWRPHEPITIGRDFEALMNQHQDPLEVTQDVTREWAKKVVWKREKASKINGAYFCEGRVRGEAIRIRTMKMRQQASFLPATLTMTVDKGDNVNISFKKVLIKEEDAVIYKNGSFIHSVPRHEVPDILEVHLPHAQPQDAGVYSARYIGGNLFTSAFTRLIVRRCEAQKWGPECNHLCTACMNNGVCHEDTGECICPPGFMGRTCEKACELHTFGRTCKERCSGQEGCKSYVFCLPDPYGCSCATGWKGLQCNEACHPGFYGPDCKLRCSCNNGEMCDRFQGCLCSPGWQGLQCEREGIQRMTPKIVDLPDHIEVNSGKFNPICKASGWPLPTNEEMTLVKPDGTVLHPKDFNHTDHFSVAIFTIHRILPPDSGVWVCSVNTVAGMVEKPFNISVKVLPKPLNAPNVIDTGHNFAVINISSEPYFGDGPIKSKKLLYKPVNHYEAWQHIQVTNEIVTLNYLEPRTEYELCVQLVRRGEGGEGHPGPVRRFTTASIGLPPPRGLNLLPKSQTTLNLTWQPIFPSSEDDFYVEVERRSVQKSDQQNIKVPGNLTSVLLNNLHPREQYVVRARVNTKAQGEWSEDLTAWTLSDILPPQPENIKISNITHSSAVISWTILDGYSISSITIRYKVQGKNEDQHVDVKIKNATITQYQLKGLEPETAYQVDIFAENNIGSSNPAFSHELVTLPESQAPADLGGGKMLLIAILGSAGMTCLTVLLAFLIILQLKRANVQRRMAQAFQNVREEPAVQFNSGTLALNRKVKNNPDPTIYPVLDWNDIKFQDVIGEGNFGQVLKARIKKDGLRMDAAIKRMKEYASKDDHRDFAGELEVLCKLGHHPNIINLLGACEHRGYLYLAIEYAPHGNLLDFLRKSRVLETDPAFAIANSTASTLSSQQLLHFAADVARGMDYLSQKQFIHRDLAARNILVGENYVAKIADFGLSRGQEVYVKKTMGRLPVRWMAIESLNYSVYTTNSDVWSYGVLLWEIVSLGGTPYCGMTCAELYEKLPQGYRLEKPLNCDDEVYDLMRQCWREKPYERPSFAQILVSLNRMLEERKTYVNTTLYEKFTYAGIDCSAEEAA

SMILES | inhibition [1] [%] | inhibition [2] [%] | inhibition [3] [%] | inhibition [4] [%] | inhibition [5] [%] | inhibition [6] [%] | inhibition [7] [%] | inhibition [8] [%] | inhibition [9] [%] | inhibition [10] [%] | inhibition [11] [%] | inhibition [12] [%] | inhibition [13] [%] | inhibition [14] [%] | inhibition [15] [%] | inhibition [16] [%] | inhibition [17] [%] | inhibition [18] [%] | inhibition [19] [%] | inhibition [20] [%]
c1ccc(Nc2ncc(-c3ccccc3)o2)cc1 | 3.14 | 4.25 | 8.61 | 3.52 | 3.99 | 5.05 | 9.74 | 1.38 | 0.93 | 0.26 | 6.98 | 2.68 | 9.78 | 4.23 | 8.89 | 2.01 | 6.4 | -2.68 | 16.1 | 2.24
Cc1cc(Cl)cc2c1NC(=O)C2=NNc1ccc(S(N)(=O)=O)cc1 | 0.95 | 2.23 | 1.43 | 2.08 | 2.32 | -0.6 | 7.55 | 0.54 | 1.92 | -1.82 | 2.26 | 1.15 | 4.46 | 1.2 | 3.59 | 2.77 | 3.71 | -5.56 | 9.15 | 1.75
Cc1ccc(O)cc1Nc1ccnc2ccc(S(C)(=O)=O)cc12 | -3.99 | 77.9 | 82.7 | 27.1 | 70.5 | 4.13 | 13.7 | 9.97 | 54.8 | 2.69 | 2.38 | 3.22 | 5.52 | 6.41 | 7.31 | 81 | 83.8 | -1.89 | 10 | 1.96
FC(F)(F)c1ccc(-c2nn3ncccc3c2-c2ccnc(Nc3ccc4c(c3)OCCO4)n2)cc1 | 0.25 | 3.97 | 5.21 | 9.11 | 33.8 | 6.18 | 22.2 | 6.74 | 8.14 | -1.21 | 0.14 | 1.21 | 3.15 | 1.88 | 4.32 | 6.36 | 4.7 | 3.04 | 2.98 | -2.66
CN1CCN(C(=O)c2ccc(NC(=O)Nc3ccc(N(C)c4ccnc(Nc5ccc(CS(C)(=O)=O)cc5)n4)cc3)cc2)CC1 | -2.49 | 10.1 | 37.1 | 33.2 | 67.1 | 46.2 | – | 8.52 | 61 | 7.78 | 51 | 5.61 | 31.5 | 9.24 | 36.9 | 33.8 | 70.1 | -4.74 | 8.24 | 84.3
COc1cccc(-n2ncc3c(N/N=C/c4ccc(S(C)(=O)=O)cc4)ncnc32)c1 | -1.66 | -0.19 | 10.4 | 7.64 | 31.4 | 10.4 | 20 | 1.34 | 1.96 | 4.94 | 5.3 | 6.69 | 19.3 | 6.62 | 22.3 | 0.02 | 12.4 | -0.06 | – | 6.42
Cc1ccc(Nc2ccnc(Nc3cccc(C(N)=O)c3)n2)cc1O | 14.2 | 18 | 57.1 | 4.56 | 39.7 | 8.82 | 52.1 | 3.73 | 28.8 | 4.38 | 6.07 | 4.59 | 21.6 | 3.13 | 11.5 | 10.1 | 43.7 | -1.77 | 16.3 | 14.3
Cc1cc(-c2ccccn2)cc(C)c1/C=C/c1cncc(-c2nn[nH]n2)c1 | -0.42 | 4.67 | 12.4 | 2.01 | 8.32 | 9.02 | 50.8 | 0.32 | 2.33 | 2.23 | 10 | 3.94 | 4.13 | 1.49 | 2.54 | 2.93 | 4.47 | -2.23 | 9.95 | 1.9
Nc1nccc(-c2c(-c3ccc(F)cc3)nn3cc(C(F)(F)F)ccc23)n1 | -1.5 | 0.64 | 4.1 | 1.2 | 3.87 | 2.37 | -0.22 | -0.73 | 0.6 | -2.97 | -4.55 | 0.39 | 0.48 | 0.11 | 1.1 | 0.11 | 6.52 | -4.56 | 4.23 | 0.97
C[C@@H](Oc1cc(-n2cnc3ccc(OC[C@@H](O)CO)cc32)sc1C(N)=O)c1ccccc1Cl | 0.64 | -0.35 | -0.09 | 2.55 | 14.6 | -0.47 | 18.2 | -0.26 | 2.04 | 0.33 | 3.73 | 1.11 | 14.7 | 3.59 | 29.4 | 0.37 | 3.1 | 3.13 | 1.94 | -0.94
